Data published in PubChem BioAssay (NCATS).
Records with an inconclusive call do not appear. Unless noted, calls follow the shape of the dose curve; as a rule, active = well fitted curve in either direction with a large enough effect (not every such curve was filed as active); inconclusive = small, poorly fitted or top-dose-only effect, or another doubt; inactive = flat fitted curve, though single readings scatter.

How the values were obtained:
[1] = AP1 Signaling Pathway (AID 357); settings: ME-180 AP-1-bla reporter, EGF-induced, beta-lactamase ratio, 5 h; at 17.2 µM (top of the series) unless noted;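 also: ME-180 reporter cells stimulated with EGF at its EC50 level; % is scaled to controls: 0 for no effect and ±100 for the full control effect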
Outline: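 A ratiometric CCF4 readout (405 nm excitation; 460 and 530 nm emission) quantified AP-1-driven beta-lactamase in ME-180 cells after 5 h with compound and EC50 EGF; AC50 values were derived for activators and inhibitors.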

[2] = NFAT Signaling Pathway (AID 444); settings: Jurkat NFAT-bla M1, carbachol, beta-lactamase ratio, 5 h; at 17.2 µM (top of the series) unless noted;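 also: carbachol stimulus at about its EC50 of 1 µM final; % is scaled to controls: 0 for no effect and ±100 for the full control effect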
Outline: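 Read-out: CCF4 FRET ratio (460 nm/530 nm) after 1 h RT dye loading, used for %activity and AC50 from titration series. Cells: Jurkat NFAT-β-lactamase/M1 line, treated with compound plus 1 uM carbachol for 5 h, 37 °C.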

[3] = Stat Signaling Pathway (AID 446); settings: ME-180 (cervical carcinoma) SIE beta-lactamase reporter, IL-6 stimulated, 5 h; at 17.2 µM (top of the series) unless noted;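 also: ME-180 cervical cancer cells given 40 pM IL-6 alongside compound; SIE-controlled beta-lactamase reporter measured as 460/530 nm FRET emission ratio; % is scaled to controls: 0 for no effect and ±100 for the full control effect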
Outline: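 IL-6/STAT signaling read in ME-180 cells via an SIE beta-lactamase reporter. Stimulus was 40 pM IL-6 (its AC50) for 5 hrs, so both activation and inhibition register.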

[4] = molecular target: Glucocorticoid receptor (Homo sapiens) (UniProt P04150); test: GR-GFP Redistribution (AID 450;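 active = compounds whose dose series gives a full or clear partial fitted curve of increased nuclear translocation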; also: potency is read from the fitted curve at half-maximal effect)
Glucocorticoid receptor (Homo sapiens), sequence (P04150 whole entry, looked up): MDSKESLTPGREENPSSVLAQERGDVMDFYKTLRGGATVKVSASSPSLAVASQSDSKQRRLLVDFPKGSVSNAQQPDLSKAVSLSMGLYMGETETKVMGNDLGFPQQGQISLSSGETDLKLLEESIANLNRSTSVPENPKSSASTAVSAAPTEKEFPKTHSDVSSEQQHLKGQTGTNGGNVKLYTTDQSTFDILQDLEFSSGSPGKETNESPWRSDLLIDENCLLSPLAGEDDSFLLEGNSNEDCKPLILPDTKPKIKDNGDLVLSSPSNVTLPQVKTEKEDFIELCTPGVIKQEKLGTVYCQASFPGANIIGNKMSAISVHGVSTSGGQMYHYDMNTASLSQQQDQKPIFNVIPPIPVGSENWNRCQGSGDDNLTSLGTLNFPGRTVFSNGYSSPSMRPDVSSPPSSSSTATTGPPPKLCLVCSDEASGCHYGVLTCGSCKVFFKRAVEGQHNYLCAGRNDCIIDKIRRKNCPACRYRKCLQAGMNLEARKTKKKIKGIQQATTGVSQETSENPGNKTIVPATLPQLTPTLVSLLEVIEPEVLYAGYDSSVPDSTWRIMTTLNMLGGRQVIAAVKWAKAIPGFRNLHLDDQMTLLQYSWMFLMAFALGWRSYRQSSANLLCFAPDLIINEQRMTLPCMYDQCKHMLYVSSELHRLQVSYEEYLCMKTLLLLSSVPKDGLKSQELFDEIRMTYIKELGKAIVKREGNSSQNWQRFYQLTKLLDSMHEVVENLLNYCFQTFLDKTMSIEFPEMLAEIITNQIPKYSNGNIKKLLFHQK

O=C(c1ccco1)N1CCN(c2ncnc3c2[nH]c2ccccc23)CC1
inactive: activity change, negative = inhibition [1] -12% | activity change, negative = inhibition [2] 11% | activity, negative = inhibition [3] -16.9% | Potency [4] > 20.6 µM

FC(F)(F)c1cccc(-n2cccc2/C=N/n2cnnc2)c1
inactive: activity change, negative = inhibition [1] 8.38% | activity change, negative = inhibition [2] -0.658% | activity, negative = inhibition [3] 10.7% | Potency [4] > 20.6 µM

COc1cccc(C2=CC(c3ccccc3)n3nnnc3N2)c1 (stereo not given)
inactive: activity change, negative = inhibition [1] -3.96% | activity change, negative = inhibition [2] -25.6% | activity, negative = inhibition [3] -10.3% | Potency [4] > 20.6 µM

O=C(NCc1ccccn1)c1ccc(=O)oc1
inactive: activity change, negative = inhibition [1] 5.8% | activity change, negative = inhibition [2] -2.94% | activity, negative = inhibition [3] 8.81% | Potency [4] > 20.6 µM

N=c1ncn(CC(O)CN2CCOCC2)c2nc(N3CCOCC3)[nH]c12 (stereo not given)
inactive: activity change, negative = inhibition [1] 6.34% | activity change, negative = inhibition [2] -3.22% | activity, negative = inhibition [3] 13.6% | Potency [4] > 20.6 µM

Oc1ccc(C=Nc2ccc3ncccc3c2)c(O)c1
inactive: activity change, negative = inhibition [1] 26.2% | activity change, negative = inhibition [2] -26.8% | activity, negative = inhibition [3] 13.2% | Potency [4] > 20.6 µM

CC(=O)c1ccc(C#CC(C)(C)O)s1
inactive: activity change, negative = inhibition [1] 6.06% | activity change, negative = inhibition [2] -7.12% | activity, negative = inhibition [3] 2.81% | Potency [4] > 20.6 µM

CCCCn1c2nc3ccccc3nc2c2c(=O)n(CC(C)C)cnc21
inactive: activity change, negative = inhibition [1] -1.88% | activity change, negative = inhibition [2] -20.4% | activity, negative = inhibition [3] -6.11% | Potency [4] > 20.6 µM

COc1ccc(OC)c(C2C(C#N)=C(N)Oc3cc(C)n(Cc4ccccn4)c(=O)c32)c1 (stereo not given)
inactive: activity change, negative = inhibition [1] 1.88% | activity change, negative = inhibition [2] -20.4% | activity, negative = inhibition [3] -2.84% | Potency [4] > 20.6 µM

COc1cccc(C2/C(=C(/O)c3cnn(-c4ccccc4)c3C)C(=O)C(=O)N2CCN(C)C)c1 (stereo not given)
inactive: activity change, negative = inhibition [1] 3.35% | activity change, negative = inhibition [2] -7.78% | activity, negative = inhibition [3] -11.2% | Potency [4] > 20.6 µM

CCOC(=O)c1ccc(NCC(O)COc2ccccc2)cc1 (stereo not given)
inactive: activity change, negative = inhibition [1] -4.75% | activity change, negative = inhibition [2] -1.02% | activity, negative = inhibition [3] -4.83% | Potency [4] > 20.6 µM

N#Cc1nc(-c2cccs2)oc1NCCc1ccccc1
inactive: activity change, negative = inhibition [1] -17.4% | activity change, negative = inhibition [2] -0.887% | activity, negative = inhibition [3] -12.8% | Potency [4] > 20.6 µM

Cn1c(=O)[nH]c(=O)c2c1nc(N1CCN(c3cccc(Cl)c3)CC1)n2CCCc1ccccc1
inactive: activity change, negative = inhibition [1] 26.9% | activity change, negative = inhibition [2] -11.9% | activity, negative = inhibition [3] 6.95% | Potency [4] > 20.6 µM

c1coc(-c2nnc3sc(-c4cccs4)nn23)c1
inactive: activity change, negative = inhibition [1] -11.6% | activity change, negative = inhibition [2] -8.1% | activity, negative = inhibition [3] -3.51% | Potency [4] > 20.6 µM

Cc1ccccc1COc1ccc(/C(O)=C2/C(=O)C(=O)N(CCCn3ccnc3)C2c2ccco2)cc1 (stereo not given)
inactive: activity change, negative = inhibition [1] -11.1% | activity change, negative = inhibition [2] 10.8% | activity, negative = inhibition [3] 3.48% | Potency [4] > 20.6 µM

Cc1cc(C)n(CC(=O)c2ccccc2)c(=O)c1C#N
inactive: activity change, negative = inhibition [1] 17.1% | activity change, negative = inhibition [2] -3.95% | activity, negative = inhibition [3] -3.77% | Potency [4] > 20.6 µM

COc1cc(C2C(C#N)=C(N)Oc3cc(C)n(CCN4CCOCC4)c(=O)c32)cc(OC)c1OC (stereo not given)
inactive: activity change, negative = inhibition [1] 10.6% | activity change, negative = inhibition [2] 6.98% | activity, negative = inhibition [3] -2.02% | Potency [4] > 20.6 µM

O=C(Nc1ccc2c(c1)OCO2)c1cc2n(n1)C(C(F)(F)F)CC(c1ccccc1)N2 (stereo not given)
inactive: activity change, negative = inhibition [1] 6.53% | activity change, negative = inhibition [2] 6.64% | activity, negative = inhibition [3] -1.67% | Potency [4] > 20.6 µM

COC(=O)/C=c1/s/c(=C(/C#N)C(=O)N2CCOCC2)n(-c2ccccc2)c1=O
inactive: activity change, negative = inhibition [1] 8.21% | activity change, negative = inhibition [2] -4.89% | activity, negative = inhibition [3] -9.79% | Potency [4] > 20.6 µM

Cc1cc(=O)oc(C)c1C(=O)Nc1ccc2nsnc2c1
inactive: activity change, negative = inhibition [1] 6.72% | activity change, negative = inhibition [2] -6.31% | activity, negative = inhibition [3] 8.13% | Potency [4] > 20.6 µM

CC(=O)Oc1ccc2c(C)cc(=O)[nH]c2c1
inactive: activity change, negative = inhibition [1] 8.38% | activity change, negative = inhibition [2] -13.4% | activity, negative = inhibition [3] -3.86% | Potency [4] > 20.6 µM

O=C(Nc1ncn[nH]1)c1c(Cl)ccc(Cl)c1Cl
inactive: activity change, negative = inhibition [1] 13.1% | activity change, negative = inhibition [2] 1.62% | activity, negative = inhibition [3] -0.714% | Potency [4] > 20.6 µM

C=CCNc1nc(C2(C)CC3(CC(C)(C)OC3=O)C(=O)O2)cs1 (stereo not given)
inactive: activity change, negative = inhibition [1] -3.51% | activity change, negative = inhibition [2] -7.31% | activity, negative = inhibition [3] -18.1% | Potency [4] > 20.6 µM

CCN1CCc2c(C#N)c(N3CCOCC3)nc(NCCO)c2C1
inactive: activity change, negative = inhibition [1] 0.329% | activity change, negative = inhibition [2] 3.49% | activity, negative = inhibition [3] 11.3% | Potency [4] > 20.6 µM

c1ccc(OCc2nn3c(-c4cccnc4)nnc3s2)cc1
inactive: activity change, negative = inhibition [1] -6.61% | activity change, negative = inhibition [2] 2.29% | activity, negative = inhibition [3] -4.47% | Potency [4] > 20.6 µM
